These results are taken from PubChem BioAssay.

Entries with a potency or affinity are not part of this list. Results filed as inconclusive are left out. A number with no mark means an inactive call.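 The calls were made as follows, unless noted: active = signal drop whose fitted half-maximal concentration is at most twice the top valid dose, in every test run; inconclusive = mixed calls across runs, poor fit, or flat 30 to 70% inhibition; inactive = wrong direction, flat within 30%, or potency beyond limit.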

The nature of the first assay: cytotoxicity in PAX8-dependent RMG-1 cells, dose response, cell-based, cherry-pick (AID 687029).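 Also: cells exposed to compound for 96 hours.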 The following applies: RMG-1 viability, CellTiterGlo ATP luminescence, 96 h; series mostly up to 35 µM; activity change, negative = inhibition: at the top concentration. A general note: In ATP-based viability assays light output follows the ATP content of the culture.
Consider `C=C1C(=O)[C@]23C[C@H]1CCC2[C@@]1(C)C(C[C@@H]3O)[C@](C)(C(=O)OC)CC[C@@H]1O` (stereo partly drawn), for which the “activity change, negative = inhibition” value was 21.5%.
In the case of `Cc1ccc(C(=O)O/N=C(\N)c2ccccn2)cc1`, the “activity change, negative = inhibition” value is 39.5%.
Same read-out and setting: with `O=C(NCCc1ccccc1)C(c1cccs1)N(C(=O)CCl)c1ccc(Cl)cc1` (stereo not drawn) the figure was 11.5%; with `C#CC(=O)N(c1ccc(OC)cc1OC)C(C(=O)NC1CCCC1)c1cccs1` (stereo not drawn), 17.5%.
As to `CC(C)Nc1ccc(Nc2ccnc3cc4ccccc4cc23)cc1`, the “activity change, negative = inhibition” value is 29.4%.
As to `C/C(=N\NC(=O)c1n[nH]c2c1CCC2)c1cccs1`, the “activity change, negative = inhibition” value was 7.18%.
Consider `COc1ccc(N2C(=O)CC(Sc3nnnn3-c3ccc(F)cc3)C2=O)cc1` (stereo not drawn), for which the “activity change, negative = inhibition” value is 12.4%.
Still for that read-out and setting: with `CCCCCCCN(C(=O)CCl)c1cccc(C)c1` the figure was 11.7%; with `Cc1ccc(C(=O)Nc2cnc3ccccc3c2)cc1`, 56.8%.
As to `COc1cccc(N2CCN(c3ncnc4c3cnn4-c3ccc(C)cc3C)CC2)c1`, the “activity change, negative = inhibition” value is 22%.
Same read-out and setting: with `Cc1nc2c(=O)n(C)c(=O)n(C)c2nc1Cl` the figure was 31.8%.
Turning to `CS(=O)(=O)c1ccc(C(=O)OCC(=O)NCc2cccs2)cc1[N+](=O)[O-]`, the “activity change, negative = inhibition” value was -25.4%.
`COC(=O)C1=C(C)N(Cc2ccc(C(F)(F)F)cc2)C(=NCc2ccccc2)NC1c1cccc(F)c1` (stereo not drawn): the “activity change, negative = inhibition” value was 8.73%.
`C(=C\c1ccc(C2[C@@H]3CN(Cc4ccc5c(c4)OCO5)C[C@H]2N3)cc1)/c1ccccc1` (stereo partly drawn): the “activity change, negative = inhibition” value was 18.4% [at 30 µM].
Consider `CCOc1ccc(NC(=O)Nc2cccc(C(=O)O)c2)cc1`, for which the “activity change, negative = inhibition” value is 7.93%.
Turning to `C=CCC[C@@H](Cc1ccc(F)cc1)C(=O)OC[C@@H](Cc1c[nH]c2ccccc12)NC(=O)[C@H](CC=C)CC(=O)N(CCO)Cc1ccccc1`, the “activity change, negative = inhibition” value is 6.89%.
As to `COc1ccc(N(Cc2cc3cc(OC)ccc3[nH]c2=O)S(=O)(=O)c2ccc(NC(C)=O)cc2)cc1`, the “activity change, negative = inhibition” value was 41.7%.
Take `O=[N+]([O-])c1c(Nc2cccc(O)c2)cc(Cl)c2nonc12`: the “activity change, negative = inhibition” value was 43.8%.
Same read-out and setting: the result for `CC(C)c1ccc(-c2nc3ccccc3s2)cc1` reads 2.66%.
`COc1ccc(Oc2ccc(/C=C/C(=O)c3cccc(OC)c3)cc2[N+](=O)[O-])cc1`: the “activity change, negative = inhibition” value was 11.7%.
Regarding `CCC[C@@H](CN[C@@H](CNC)[C@H](C)CC)NCC1CCC(C(C)(C)C)CC1` (stereo partly drawn), the “activity change, negative = inhibition” value was 25.9%.
For `COc1ccc(OC)c(N(CCN2C(=O)c3ccccc3C2=O)C(=O)CCl)c1`, the “activity change, negative = inhibition” value is 29.4%.
`O=C(COC(=O)c1ccco1)Nc1cccc(S(=O)(=O)N2CCOCC2)c1`: the “activity change, negative = inhibition” value was 29.3%.
As to `COc1ccc(C(=O)O/N=C(\N)c2ccccn2)cc1`, the “activity change, negative = inhibition” value was 25.8%.
Still for that read-out and setting: with `COc1ccc(CN(C)C[C@H]2OCCCC[C@H](C)Oc3ccc(NC(=O)Nc4ccc(C(F)(F)F)cc4)cc3C(=O)N([C@@H](C)CO)C[C@H]2C)cc1` the figure was 13.3%; with `Cc1ccc(S(=O)(=O)c2ncccc2[N+](=O)[O-])cc1`, 31.9%.
Turning to `COc1ccccc1N(C(C)=O)C1=C(Cl)C(=O)c2ccccc2C1=O`, the “activity change, negative = inhibition” value was 39.5%.
Same read-out and setting: with `COc1cccc(/C=N/Nc2nc(Nc3ccc([N+](=O)[O-])cc3)nc(N3CCCC3)n2)c1O` the figure was 19%.
The same measure, in the same setting: the result for `COc1ccc(OC)c2sc(N(CCCN(C)C)C(=O)CCS(=O)(=O)c3ccccc3)nc12` reads 33.7% [at 16 µM]; that for `COc1ccc(/C=C2\CN(Cc3ccccc3)C/C(=C\c3ccc(OC)cc3OC)C2=O)c(OC)c1`, 23.3%.
In the case of `CC(C)=CCC/C(C)=C/CN1C(=O)N(c2ccc(F)cc2)[C@H]2C[C@@H](c3ccccc3)[C@@H](C)[C@@H](C(=O)N3CCOCC3)C[C@H]21`, the “activity change, negative = inhibition” value is 23.2%.
For the compound `OC(c1cc(-c2ccc(C(F)(F)F)cc2)nc(C(F)(F)F)c1)C1CCCCN1` (stereo not drawn), the “activity change, negative = inhibition” value was 32.2%.
`COc1cc(NC(=O)c2ccc([N+](=O)[O-])o2)ccc1NC(=O)c1ccco1`: the “activity change, negative = inhibition” value is 28.9%.
For `NC1=C(Cl)C(=O)c2ccc(S(N)(=O)=O)cc2C1=O`, the “activity change, negative = inhibition” value was 16.9%.
Turning to `C(=N\Nc1nc2ccccc2s1)/c1ccccn1`, the “activity change, negative = inhibition” value is 22.7%.
As to `CC(=O)N(C1=C(Cl)C(=O)c2ccccc2C1=O)C1CCCCC1`, the “activity change, negative = inhibition” value was 33.8%.
On to `O=C(CCl)N=c1sccn1Cc1ccc(Cl)cc1Cl`, for which the “activity change, negative = inhibition” value was 17.4%.
Turning to `CCOC(=O)c1c2c(n(Cc3ccccc3)c1C)C(=O)C(=O)c1ccccc1-2`, the “activity change, negative = inhibition” value was 40.5%.
Still for that read-out and setting: with `Cc1cccc(-n2ncc(Cl)c(Cl)c2=O)c1` the figure was 42.5%.

A short description of a further assay: inhibitors of CMV-promoter luciferase reporter, dose response, counter-screen for Pax8 inhibitor project, cell-based, HEK293, luminescence, dry powder (AID 743020;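 active = signal-lowering compounds whose fitted half-maximal concentration is at or below twice the top tested dose in every run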;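 also: HEK293 cells stably expressing the CMV luciferase reporter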). As to conditions: SteadyGlo luminescence, 24 h; series mostly up to 35 µM; activity change, negative = inhibition: at the top concentration. On the technique in general: Reporter assays use an easily measured gene product as a stand-in for the process of interest.
Turning to `C=C1C(=O)[C@]23C[C@H]1CCC2[C@@]1(C)C(C[C@@H]3O)[C@](C)(C(=O)OC)CC[C@@H]1O` (stereo partly drawn), the “activity change, negative = inhibition” value was 290%.
Turning to `Cc1ccc(C(=O)O/N=C(\N)c2ccccn2)cc1`, the “activity change, negative = inhibition” value is 4.1%.
The same measure, in the same setting: the result for `O=C(NCCc1ccccc1)C(c1cccs1)N(C(=O)CCl)c1ccc(Cl)cc1` (stereo not drawn) reads -3.09%; that for `C#CC(=O)N(c1ccc(OC)cc1OC)C(C(=O)NC1CCCC1)c1cccs1` (stereo not drawn), -7.84%.
As to `CC(C)Nc1ccc(Nc2ccnc3cc4ccccc4cc23)cc1`, the “activity change, negative = inhibition” value is 261%.
In the case of `C/C(=N\NC(=O)c1n[nH]c2c1CCC2)c1cccs1`, the “activity change, negative = inhibition” value was 3.33%.
Turning to `COc1ccc(N2C(=O)CC(Sc3nnnn3-c3ccc(F)cc3)C2=O)cc1` (stereo not drawn), the “activity change, negative = inhibition” value is 8.08%.
As to `CCCCCCCN(C(=O)CCl)c1cccc(C)c1`, the “activity change, negative = inhibition” value was 21.1%.
For `Cc1ccc(C(=O)Nc2cnc3ccccc3c2)cc1`, the “activity change, negative = inhibition” value is -8.97%.
Still for that read-out and setting: the result for `COc1cccc(N2CCN(c3ncnc4c3cnn4-c3ccc(C)cc3C)CC2)c1` reads -0.49%.
On to `Cc1nc2c(=O)n(C)c(=O)n(C)c2nc1Cl`, for which the “activity change, negative = inhibition” value was 10.9%.
With `CS(=O)(=O)c1ccc(C(=O)OCC(=O)NCc2cccs2)cc1[N+](=O)[O-]`, the “activity change, negative = inhibition” value was 0.59%.
Same read-out and setting: the result for `COC(=O)C1=C(C)N(Cc2ccc(C(F)(F)F)cc2)C(=NCc2ccccc2)NC1c1cccc(F)c1` (stereo not drawn) reads 0.633%; that for `C(=C\c1ccc(C2[C@@H]3CN(Cc4ccc5c(c4)OCO5)C[C@H]2N3)cc1)/c1ccccc1` (stereo partly drawn), -0.569% [at 30 µM]; that for `CCOc1ccc(NC(=O)Nc2cccc(C(=O)O)c2)cc1`, 6.35%.
Same read-out and setting: with `C=CCC[C@@H](Cc1ccc(F)cc1)C(=O)OC[C@@H](Cc1c[nH]c2ccccc12)NC(=O)[C@H](CC=C)CC(=O)N(CCO)Cc1ccccc1` the figure was 4.46%; with `COc1ccc(N(Cc2cc3cc(OC)ccc3[nH]c2=O)S(=O)(=O)c2ccc(NC(C)=O)cc2)cc1`, -12.7%; with `O=[N+]([O-])c1c(Nc2cccc(O)c2)cc(Cl)c2nonc12`, -42.2%.
`CC(C)c1ccc(-c2nc3ccccc3s2)cc1`: the “activity change, negative = inhibition” value was -37.4%.
With `COc1ccc(Oc2ccc(/C=C/C(=O)c3cccc(OC)c3)cc2[N+](=O)[O-])cc1`, the “activity change, negative = inhibition” value was 16.7%.
On to `CCC[C@@H](CN[C@@H](CNC)[C@H](C)CC)NCC1CCC(C(C)(C)C)CC1` (stereo partly drawn), for which the “activity change, negative = inhibition” value was 11.6%.
Turning to `COc1ccc(OC)c(N(CCN2C(=O)c3ccccc3C2=O)C(=O)CCl)c1`, the “activity change, negative = inhibition” value was -24.8%.
With `O=C(COC(=O)c1ccco1)Nc1cccc(S(=O)(=O)N2CCOCC2)c1`, the “activity change, negative = inhibition” value is 12%.
`COc1ccc(C(=O)O/N=C(\N)c2ccccn2)cc1`: the “activity change, negative = inhibition” value was 3.79%.
As for `COc1ccc(CN(C)C[C@H]2OCCCC[C@H](C)Oc3ccc(NC(=O)Nc4ccc(C(F)(F)F)cc4)cc3C(=O)N([C@@H](C)CO)C[C@H]2C)cc1`, the “activity change, negative = inhibition” value was -9.56%.
With `Cc1ccc(S(=O)(=O)c2ncccc2[N+](=O)[O-])cc1`, the “activity change, negative = inhibition” value was 15%.
Consider `COc1ccccc1N(C(C)=O)C1=C(Cl)C(=O)c2ccccc2C1=O`, for which the “activity change, negative = inhibition” value was 179%.
For the compound `COc1cccc(/C=N/Nc2nc(Nc3ccc([N+](=O)[O-])cc3)nc(N3CCCC3)n2)c1O`, the “activity change, negative = inhibition” value was 5.39%.
On the same count and under the same terms, the result for `COc1ccc(OC)c2sc(N(CCCN(C)C)C(=O)CCS(=O)(=O)c3ccccc3)nc12` reads -8.31%; that for `COc1ccc(/C=C2\CN(Cc3ccccc3)C/C(=C\c3ccc(OC)cc3OC)C2=O)c(OC)c1`, -20%; that for `CC(C)=CCC/C(C)=C/CN1C(=O)N(c2ccc(F)cc2)[C@H]2C[C@@H](c3ccccc3)[C@@H](C)[C@@H](C(=O)N3CCOCC3)C[C@H]21`, 6.96%.
Take `OC(c1cc(-c2ccc(C(F)(F)F)cc2)nc(C(F)(F)F)c1)C1CCCCN1` (stereo not drawn): the “activity change, negative = inhibition” value was -3.75%.
Same read-out and setting: with `COc1cc(NC(=O)c2ccc([N+](=O)[O-])o2)ccc1NC(=O)c1ccco1` the figure was 19.4%; with `NC1=C(Cl)C(=O)c2ccc(S(N)(=O)=O)cc2C1=O`, -23.1%.
In the case of `C(=N\Nc1nc2ccccc2s1)/c1ccccn1`, the “activity change, negative = inhibition” value is -15%.
`CC(=O)N(C1=C(Cl)C(=O)c2ccccc2C1=O)C1CCCCC1`: the “activity change, negative = inhibition” value is 3.85%.
As for `O=C(CCl)N=c1sccn1Cc1ccc(Cl)cc1Cl`, the “activity change, negative = inhibition” value is -5.26%.
Take `CCOC(=O)c1c2c(n(Cc3ccccc3)c1C)C(=O)C(=O)c1ccccc1-2`: the “activity change, negative = inhibition” value was -23.3%.
As to `Cc1cccc(-n2ncc(Cl)c(Cl)c2=O)c1`, the “activity change, negative = inhibition” value is -30.7%.
